VDR inhibitor = inhibitors of human vitamin D receptor. hit rate 0.93% among 400,000. Potency, µM, for inactives: max response, negative = inhibition, hits mostly inhibitors. AID 504847. VDR-SRC2-3 peptide fluorescence polarization, 2 h; note: potency is the fitted concentration of half-maximal effect; % is set by controls: 0 for no effect and ±100 for the full control effect
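Reagent solutions, kept cold and dark, are dispensed first; compounds are then pinned in at 23 nl, plates briefly spun, and incubated 2 h at ambient temperature. Inhibition of VDR–SRC2-3 peptide binding is read by fluorescence polarization.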
TSHR antagonist = antagonists of human thyroid stimulating hormone receptor. P16473. TSHR-expressing cells, TSH-stimulated cAMP HTRF, 2 h; hits give low values. activity change, negative = inhibition, % at 11.5 µM. hit rate 0.2% among 330,000. AID 504810;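 active = activity change below a set negative limit, meaning inhibition stronger than a set level, cut at about -70% in these data; inconclusive = activity change between two set negative limits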; note: % is set by controls: 0 for no effect and ±100 for the full control effect
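Antagonism was scored as loss of TSH-driven cAMP in TSHR cells, stimulated with 4nM TSH (EC80) for 2 hours at 37 deg C and detected by homogeneous HTRF competition immunoassay.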
Vif-APOBEC3G blk = blocks the Vif interaction with human APOBEC3G. Q9HC16. HeLa A3G-eYFP + Vif (tagged APOBEC3G with the HIV-1 protein that degrades it), YFP fluorescence, overnight. Potency, µM (titrated, usually from 46.1 µM), inactives show at the highest dose activity, negative = active, usual class: inhibitors. hit rate 0.076% among 410,000. AID 602310; note: potency is the fitted concentration of half-maximal effect; % is set by controls: 0 for no effect and ±100 for the full control effect; nearly all actives have a fitted effect of over 60% in size
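Read-out is eYFP fluorescence (Ex 488/Em 500-530) from Vif-expressing HeLa A3G-eYFP cells; more signal means A3G escaped Vif-mediated degradation. Cells plated overnight, compound pinned in, incubated overnight at 37 deg C.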
Vif-APOBEC3F blk = blocks the Vif interaction with APOBEC3F. HeLa A3F-eYFP + Vif (tagged APOBEC3F with the HIV-1 protein that degrades it), YFP fluorescence increase. Potency, µM (doses to about 46.1 µM), inactives show at the highest dose activity, negative = active. hit rate 0.2% among 390,000. AID 602313; note: potency is the fitted concentration of half-maximal effect; % of control where 0% means no effect; nearly all actives have a fitted effect of over 65% in size
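HeLa cells stably expressing Vif plus C-terminally eYFP-tagged A3F were seeded, incubated overnight at 37 deg C, dosed with compound, incubated overnight again at 37 deg C. Yellow fluorescence (Ex 488/Em 500-530) reported blocked Vif-mediated A3F-eYFP degradation.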
PLK1 PBD block = blocks phosphopeptide binding to human PLK1 polo-box domain; P53350; Plk1 PBD binding of FITC phosphopeptide, fluorescence polarization; Potency, µM, for inactives: max response, negative = inhibition, hits mostly inhibitors; hit rate 2.8% among 360,000; AID 720504; note: potency is the fitted concentration of half-maximal effect; series mostly up to about 57 µM; % is set by controls: 0 for no effect and ±100 for the full control effect; nearly all actives have a fitted effect of over 65% in size
Target sequence (P53350 whole entry, looked up, the tested form may be a part): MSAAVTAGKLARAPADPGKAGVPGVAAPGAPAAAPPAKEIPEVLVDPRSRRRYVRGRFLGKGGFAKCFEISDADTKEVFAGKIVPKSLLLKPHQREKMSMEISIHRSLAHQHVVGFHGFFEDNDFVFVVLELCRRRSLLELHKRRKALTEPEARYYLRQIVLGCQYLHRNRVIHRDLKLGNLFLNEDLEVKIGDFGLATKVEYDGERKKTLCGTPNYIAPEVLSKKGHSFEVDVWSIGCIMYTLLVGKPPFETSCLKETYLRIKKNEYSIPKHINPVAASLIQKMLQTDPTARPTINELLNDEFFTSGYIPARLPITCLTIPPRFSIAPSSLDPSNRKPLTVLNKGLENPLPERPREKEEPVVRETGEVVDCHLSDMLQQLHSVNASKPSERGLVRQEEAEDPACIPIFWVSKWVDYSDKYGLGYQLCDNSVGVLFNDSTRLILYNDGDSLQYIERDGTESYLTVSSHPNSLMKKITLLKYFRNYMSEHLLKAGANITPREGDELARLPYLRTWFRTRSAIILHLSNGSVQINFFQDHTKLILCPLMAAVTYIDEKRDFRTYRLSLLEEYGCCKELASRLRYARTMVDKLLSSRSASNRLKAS
Starred values were filed as active, the others as inactive; u = inconclusive; x = no result shown. Shown are actives, neighbours in structure and some others; about 3.1% of the full set was active somewhere. Unless noted, calls come from the whole dose curve; as a rule, active = well fitted curve in the direction sought with a large enough effect; inconclusive = small, poorly fitted or top-dose-only effect, or another doubt; inactive = no such curve, though single readings can be large; an effect the other way counts as inactive or inconclusive.

SMILES | VDR inhibitor | TSHR antagonist | Vif-APOBEC3G blk | Vif-APOBEC3F blk | PLK1 PBD block
CC1C(=O)N(C)C(=O)c2nc[nH]c21 (configuration not stated) | -2% | -8 | x | x | x
O=S(=O)(CS(=O)(=O)Oc1ccccc1)Oc1ccccc1 | -21% | x | 0% | 3% | 21µM*
COC(=O)C(C)Sc1nnc(Cc2cc(=O)[nH]c(=O)[nH]2)n1-c1ccc(Cl)cc1 (configuration not stated) | x | 27 | x | x | x
CCCCC(=O)N1C/C=C\C(c2ccc(OC)cc2)N(Cc2ccc(F)cc2)C(=O)C1Cc1ccccc1 (configuration not stated) | -7% | x | -9% | x | x
c1ccc(-n2cnnn2)cc1 | 11% | x | x | x | x
Cc1ccc(S(=O)(=O)/N=C2\C=C(Nc3ccc(O)cc3)C(=O)c3ccccc32)cc1 | 14% | x | -1% | 7% | -6%
CC(C)(C)c1ccc(CN2N=Nc3ccccc3S2(=O)=O)cc1 | 50µM* | 3 | -23% | 0% | 13µM*
COC(=O)[C@H]1[C@@H]2C[C@H]3c4[nH]c5ccccc5c4CCN3C[C@@H]2CC[C@@H]1O | 8% | x | x | x | x
O=C(NNC(=S)NC(=O)c1ccccc1)c1ccc([N+](=O)[O-])cc1 | -10% | 3 | 1% | 6% | 27µM*
Cc1cc(O)c(C(=O)/C=C/c2ccccc2)c(=O)o1 | u | 1 | -11% | u | -11%
N#Cc1c(NC(=O)CSc2nc(-c3ccccc3)cc(C(F)(F)F)n2)sc2c1CCC2 | -2% | -7 | -6% | 6% | u
O=C(NCc1ccc(Cl)cc1)NCC(F)(F)F | -8% | -2 | 0% | 1% | 30µM*
COc1ccc2nc(SCC(=O)N3CCN(c4ccc(F)cc4)CC3)c(C#N)cc2c1 | -8% | -20 | 1% | -3% | 3µM*
Nc1nc(Cl)nc2c1ncn2[C@@H]1O[C@H](COP(=O)(O)OP(=O)(O)OP(=O)(O)O)[C@@H](O)[C@H]1O | 2% | -6 | x | x | x
CC(C)Cn1c(-c2ccccc2F)n[nH]c1=S | -4% | -22 | 3% | -8% | -19%
Cc1[nH]c2ccccc2c1/C=C/C(=O)c1ccccc1 | -15% | -27 | u | 28µM* | 21%
COc1cc(CO)ccc1OCc1nnnn1-c1ccc(C)cc1 | u | -9 | 3% | -9% | 17µM*
COC(=O)c1c(NC(=O)Cc2cccs2)sc2c1CCC(C)C2 (configuration not stated) | -4% | -4 | 1% | -3% | 21µM*
CC(C)(C)C(=O)Nc1ccc(Sc2ccc([N+](=O)[O-])cc2)cc1 | 2% | -1 | 1% | -2% | -10%
O=C(COC(=O)Cc1ccccc1F)Nc1ccc(Cl)cn1 | u | 2 | -2% | 5% | 17µM*
Cc1c(C(=O)N2CCOCC2)c(S(=O)(=O)Nc2cccc(Br)c2)c(C)n1C | -21% | 13 | 0% | 10% | 27µM*
O=C(O)c1ccc(N/N=C/C=C/c2ccc([N+](=O)[O-])o2)cc1 | u | -20 | u | u | -13%
O=C1CC(c2nnc(Cc3ccc(F)cc3Cl)o2)CN1c1ccccc1 (configuration not stated) | 4% | x | 0% | 0% | x
Cc1cc(C)c2nc(-c3ccccn3)cc(C(=O)Nc3ccc(S(=O)(=O)Nc4cc(C)on4)cc3)c2c1 | u | 18 | 1% | -13% | 21µM*
Cc1cnc2c(C)cccc2c1/C=C/c1ccc(N(C)C)cc1 | x | x | -16% | x | x
SMILES | VDR inhibitor | TSHR antagonist | Vif-APOBEC3G blk | Vif-APOBEC3F blk | PLK1 PBD block
CCCCCC(=O)N(O)C1CC(=O)N(c2ccccc2)C1=O (configuration not stated) | 20µM* | 2 | 0% | -10% | u
CCOC(=O)c1c(N)sc(C(O)(C(F)(F)F)C(F)(F)F)c1-c1ccccc1 | u | 10 | -9% | 5% | 27µM*
CN(C(=O)Cc1ccccc1OC(=O)c1ccccc1)c1ccccc1I | 2% | x | -4% | x | x
CCCCN(CCCC)c1ccc(Cn2ccc3ccccc32)cc1 | x | x | -10% | x | x
C[C@H](CCC(=O)NCC(=O)O)C1CC[C@H]2[C@H]3C(C[C@H](O)[C@]12C)[C@@]1(C)CC[C@@H](O)C[C@H]1C[C@H]3O (some centres not stated) | -13% | x | x | x | x
CCOc1cc(/C=C\[N+](=O)[O-])ccc1OCC(=O)Nc1ccccc1C | 4.5µM* | -4 | -24% | 1% | u
O=C(CSc1nc2c(c(=O)[nH]1)CCC2)Nc1cc(C(F)(F)F)ccc1Cl | -2% | x | x | x | x
